Hits are enriched below; roughly 3% of the tested compounds scored in any of these assays.
LMP1 NFkB inh = inhibitors of Epstein-Barr LMP1-induced NF-kappaB reporter | AID 504558 | inhibition, % at 12.5 µM | hit rate 0.69% among 350,000 | LMP1-induced NF-kappaB luciferase reporter cells, luminescence; in the data active = inhibition above about 41%;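 note: 0% = neutral control wells and 100% = reference inhibitor control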
MITF TRPM1 inh = inhibitors of MITF-driven TRPM1 promoter in melanoma cells. SK-MEL-5 TRPM1 promoter luciferase, 24 h. inhibition, % at 12.5 µM. hit rate 0.83% among 330,000. AID 488899;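 active = mean inhibition across replicates of 60% or more, whatever share of single replicates reaches that level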
HIF-2a inh = inhibitors of HIF-2a; 786-0 RCC cells HIF-2a reporter, luciferase luminescence, overnight; inhibition, % at 18.8 µM; hit rate 0.72% among 360,000;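 active = inhibition of the luminescence signal of 40% or more relative to plate controls, in a single-dose primary screen at 18.75 µM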
Peg3 prom inh-1 = Peg3 promoter activity inhibition. AID 588405. hit rate 1.7% among 360,000. inhibition, % at 20 µM. HeLa PEG-Prom luciferase reporter, luminescence, overnight;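 active = inhibition of at least 50% at 20 µM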
CF NFkB block = inhibitors of cystic fibrosis induced NF-kB | KKLEB NF-kB-GFP reporter, PAF-induced, GFP fluorescence overnight | inhibition, % at 5 µM | AID 588850 | hit rate 0.86% among 360,000;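 active = at least 50% inhibition at 5 µM, scaled per plate between neutral and stimulator controls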;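 note: PAF is a Pseudomonas aeruginosa culture filtrate used as stimulus; plate controls were PAF-stimulated DMSO wells for no effect and unstimulated DMSO wells for full effect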
KKLEB cytotox = counter-screen for CF NF-kB inhibitors: cytotoxicity | KKLEB CF airway cells viability, ATPlite luminescence, overnight; stronger effect = lower value; cells stimulated with P. aeruginosa culture filtrate | activity change (cytotoxicity), % at 5 µM | hit rate 0.36% among 360,000 | AID 602141;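 active = corrected activity change at or below -50% at 5 µM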
Peg3 prom inh-2 = Peg3 promoter inhibition confirmation. shares compounds with Peg3 prom inh-1. HeLa PEG-Prom luciferase reporter, luminescence, overnight. hit rate 84% among 1,300. inhibition, % at 20 µM;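 active = at 20 µM dose, 40% or more inhibition averaged across four replicates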
CF NFkB conf = confirmation of cystic fibrosis induced NF-kB inhibitors; shares compounds with CF NFkB block; KKLEB CF airway cells, PAF-induced NF-kB-GFP fluorescence, overnight; inhibition, % at 5 µM; hit rate 64% among 1,300; AID 602472; in the data active = inhibition above about 40%;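 note: stimulus PAF is a Pseudomonas aeruginosa filtrate and not platelet activating factor; plate controls were DMSO wells with stimulus for no effect and unstimulated DMSO wells for full effect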
Mdm2 MdmX conf = Mdm2/MdmX (human) interaction inhibition, confirmed; shares compounds with HIF-2a inh; SaOS-2 split-luciferase Mdm2/MdmX complementation, luminescence; inhibition, % at 8 µM; hit rate 99% among 740; AID 504601;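 active = mean inhibition of the luminescence signal across two replicates at or above 26 percent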
HIF-2a conf = confirmation of HIF-2a inhibitors. AID 651580. shares compounds with HIF-2a inh. 786-0 RCC cells, HIF-2a luciferase reporter luminescence, overnight. inhibition, % at 18.8 µM. hit rate 56% among 1,800;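 active = mean inhibition across four replicates of at least 40 percent at the single tested concentration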
HIF-1a cs = HIF-1a inhibition counter-screen for HIF-2a hits; hit rate 72% among 1,800; inhibition, % at 18.8 µM; AID 651589; MiaPaCa-2 HIF-1a luciferase reporter, desferoxamine, overnight; shares compounds with HIF-2a inh;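 active = mean inhibition of the reporter signal across four replicates at the single tested dose of 50% or more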
The depositor's hits bear a star; . = no result given.

SMILES	LMP1 NFkB inh	MITF TRPM1 inh	HIF-2a inh	Peg3 prom inh-1	CF NFkB block	KKLEB cytotox	CF NFkB conf	others
COc1ccc(/C=C/C(=O)c2c(O)n(CCC3=CCCCC3)c(=O)[nH]c2=O)cc1	-7.9	-5.6	52.7*	7.3	-17.6	2.2	.	HIF-2a conf=32.5;HIF-1a cs=64.7*
O=C(Nc1ccccc1)N1Cc2ccccc2-n2nncc2C1	-3.9	-16.0	0.0	-7.3	8.4	-0.6	.
COP(=S)(OC)SCn1nnc2ccccc2c1=O	-4.2	0.7	-5.7	-37.1	-6.1	4.3	.
COc1ccc(OC(=O)N(C)C[C@H]2OCc3cnnn3CCCC(=O)N([C@H](C)CO)C[C@H]2C)cc1	0.6	.	7.1	9.0	7.1	1.1	.
COc1ccc(Oc2cc(NC(=O)c3nn(C)cc3[N+](=O)[O-])cc([N+](=O)[O-])c2)cc1	-5.0	81.1*	93.7*	103.9*	58.8*	-41.7	107.5*	Mdm2 MdmX conf=84.5*
CCNC(=O)[C@H]1O[C@@H](n2cnc3c(N)ncnc32)[C@H](O)[C@@H]1O	16.5	4.8	5.6	-4.3	-10.2	-4.5	.
O=c1[nH]c2ccccc2n1C1CCN(C(c2cc3ccccc3o2)c2nnnn2-c2ccc3c(c2)OCCO3)CC1 (stereo not given)	.	.	-3.0	97.5*	79.7*	-34.8	105.8*
COc1cc(C2c3cc4c(cc3CC3COC(=O)C32)OCO4)cc(OC)c1OC (stereo not given)	12.8	.	7.0	-14.4	41.4	-23.0	.
CCOC(=O)[C@]12Cc3ccccc3[C@H]1N(Cc1ccccc1)C(=O)c1cc(F)c(F)cc12	.	.	19.9	.	.	.	.
Oc1ccc(Br)cc1CN1CCN(c2ccccc2)CC1	3.0	3.1	2.1	13.4	62.4*	-27.2	13.0
C[C@H]1CCC[C@H](O)CCCCCc2cc(O)cc(O)c2C(=O)O1	-6.9	-3.1	6.8	22.3	34.9	10.7	.
CC[C@]12C=CCN3CCC4(c5cc(Br)c(OC)cc5N(C)C4[C@@](O)(C(=O)OC)[C@@H]1OC(C)=O)C32 (stereo not given in full)	0.1	6.1	40.5*	12.3	15.7	-17.8	.	HIF-2a conf=-4.0;HIF-1a cs=15.4
COc1ccc(C(c2nnnn2-c2ccc(OC)cc2)N2CCC(n3c(=O)[nH]c4ccccc43)CC2)cc1 (stereo not given)	.	.	-19.8	67.9*	92.2*	-39.3	90.2*
C[C@H]1CCC[C@@H](O)CCC/C=C/c2cc(O)cc(O)c2C(=O)O1	21.2	9.6	-6.0	64.4*	51.1*	0.5	46.5*
CC1([N+](=O)[O-])COP(=O)(Nc2cccc(Br)c2)OC1 (stereo not given)	6.1	-2.4	-5.2	4.5	48.1	-6.8	.
CCC1(CCC(C)C)C(=O)NC(=S)NC1=O	0.5	-17.4	14.7	8.3	-3.6	-1.9	.
Cc1cc(=O)oc2c(C)c(OCC(=O)N3CCC(C(=O)O)(c4ccccc4)CC3)ccc12	-8.7	-8.2	10.3	-10.5	-11.3	5.0	.
C[C@@H]([C@@H](O)c1ccccc1)N(C)C(=O)Cc1ccccc1	-0.5	3.7	13.4	3.2	-19.3	13.1	.
COC(=O)CCCC(NC(=S)N1CC2C[C@@H](C1)Cn1c2cccc1=O)C(=O)OC (stereo not given in full)	-11.2	-5.2	11.9	3.7	2.2	-9.1	.
CN(C)CC(C(=O)Cc1ccccc1)c1ccccc1 (stereo not given)	0.5	41.1	96.8*	101.4*	59.1*	-39.5	-41.2	HIF-2a conf=22.2;HIF-1a cs=105.6*
NC(=O)c1c(Br)n(C2OC(CO)C(O)C2O)c2ncnc(N)c12 (stereo not given)	-5.8	50.9	21.4	43.7	60.7*	-30.1	60.5*
COc1ccc(C(CNC(=O)Cc2ccc(Cl)c(Cl)c2)N2CCCCC2)cc1 (stereo not given)	-0.5	-16.3	18.6	5.8	-5.2	-6.4	.
CNc1cc(Cl)c2nonc2c1[N+](=O)[O-]	22.8	96.0*	95.2*	107.2*	84.0*	-46.3	29.1	HIF-2a conf=93.0*;HIF-1a cs=105.7*
COC(=O)C1=C(c2cc3ccccc3s2)C[C@@H]2CC[C@H]1N2C(=O)NC1CCCCC1	2.0	0.9	13.0	0.5	6.3	-7.8	.
CNC(=O)Oc1ccccc1C1CCCCC1	-1.8	-8.5	5.5	14.0	18.8	-15.4	.
SMILES	LMP1 NFkB inh	MITF TRPM1 inh	HIF-2a inh	Peg3 prom inh-1	CF NFkB block	KKLEB cytotox	CF NFkB conf	others
CN(C)c1cccc2c(C#N)ccc(N(C)C)c12	-14.8	-6.5	12.5	10.3	-1.9	-2.2	.
CCCC[C@@H](C)C[C@@H](C)C(=O)N(C)[C@@H](CC(C)C)C(=O)N[C@H](C(=O)N(C)[C@H](C(=O)N1C[C@@H](O)C[C@H]1C(=O)N1C(=O)C=C[C@@H]1C)C(C)C)C(C)OC(C)=O (stereo not given in full)	3.9	99.5*	53.2*	92.1*	84.2*	-88.3*	.	Mdm2 MdmX conf=99.9*
COC(=O)C1=C(c2cccc(OC)c2OC)C[C@@H]2CC[C@H]1N2C(=O)N1CCOCC1	-4.0	-3.7	1.2	0.7	-2.4	4.0	.
CCOC(=O)c1cnc(SCc2ccc(Cl)c(Cl)c2)nc1N1CC1	-2.7	33.8	-11.8	31.0	66.6*	-40.6	38.3
COc1cc(C2c3cc4c(c(O)c3CC3COC(=O)C32)OCO4)cc(OC)c1OC (stereo not given)	-8.2	41.4	19.6	-19.4	50.6*	-10.9	90.2*
NC(=Nc1ccccc1)NN=Cc1c[nH]c2ccccc12	3.7	88.3*	-14.1	33.0	66.9*	-44.7	55.1*
N#Cc1c(Br)n(C2OC(CO)C(O)C2O)c2ncnc(N)c12 (stereo not given)	-83.8	36.1	-13.4	61.1*	73.0*	-23.7	84.0*
COc1cccc(C2CC3C(=O)C=CC2N3Cc2ccccc2)c1 (stereo not given)	-10.2	22.9	47.9*	68.2*	16.7	-0.4	.	Peg3 prom inh-2=70.6*;HIF-2a conf=57.3*;HIF-1a cs=47.0
COCCCn1c(-c2ccc(OC)cc2)cc(C(=O)NC2CCCCCCC2)c1C	3.1	17.2	20.7	2.8	20.5	-5.8	.

Screening data: PubChem, several laboratories
